CYP2C19 act: increases human CYP2C19 enzyme activity. recombinant CYP2C19, luciferin-H EGE luminescence; stronger effect = higher value; 0 = fully inhibited enzyme, 1 = untreated enzyme. AID 1025. 96,000 tested, under 10 active. activation factor at 5 µM. P33261;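 active means activation factor of at least 2 at 5 µM in the primary screen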
CYP2C19 inhib: human CYP2C19 inhibition. P33261. inhibition, % at 5 µM. CYP2C19 Supersomes, luciferin-H EGE luminescence, 30 min. AID 778. actives 21% (n = 96,000);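 active means CYP2C19 inhibition above a set limit at 5 µM in the primary screen, cut at about 50% in these data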
sEH act: activators of human soluble epoxide hydrolase | P34913 | purified human sEH enzymatic activity, activator screen | activation, % at 2 µM | actives 0.04% (n = 91,000) | AID 717; in the data active means activation above about 37%
CYP2C9 act: increases human cytochrome P450 2C9 activity; recombinant CYP2C9, luciferin-H conversion, luminescence; stronger effect = higher value; factor 1 = untreated enzyme, 0 = blocked; activation factor at 5 µM; actives 1.4% (n = 96,000); AID 1024; P11712;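 active means activation factor of 2 or more for CYP2C9 at a 5 µM dose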
Target sequence (P11712 whole entry, looked up): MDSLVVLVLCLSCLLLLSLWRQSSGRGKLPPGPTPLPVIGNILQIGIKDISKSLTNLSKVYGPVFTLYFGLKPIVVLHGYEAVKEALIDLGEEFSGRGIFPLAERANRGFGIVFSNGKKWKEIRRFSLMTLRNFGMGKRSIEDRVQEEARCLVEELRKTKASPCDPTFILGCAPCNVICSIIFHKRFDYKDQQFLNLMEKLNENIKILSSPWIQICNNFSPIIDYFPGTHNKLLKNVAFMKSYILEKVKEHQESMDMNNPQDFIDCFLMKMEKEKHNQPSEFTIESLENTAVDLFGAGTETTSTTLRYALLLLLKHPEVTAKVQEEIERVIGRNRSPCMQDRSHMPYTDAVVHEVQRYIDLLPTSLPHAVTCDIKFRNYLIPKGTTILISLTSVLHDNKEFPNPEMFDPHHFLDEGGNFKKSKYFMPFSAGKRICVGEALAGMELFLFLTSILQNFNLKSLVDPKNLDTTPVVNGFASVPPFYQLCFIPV
CYP2C9 inhib: human CYP2C9 inhibition | P11712 | inhibition, % at 5 µM | actives 20% (n = 96,000) | CYP2C9 Supersomes, luciferin-H conversion, luminescence;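 active means blocking of liver enzyme CYP2C9 beyond about 50% at 5 µM, limit read from the data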
sEH inh: inhibitors of human soluble epoxide hydrolase | recombinant human sEH enzymatic activity assay | actives 0.34% (n = 91,000) | inhibition, % at 2 µM | AID 707; in the data active means inhibition above about 80%
Numbers stand for hits. Rows were chosen to be rich in hits. Some 27% of all compounds tested hit in one or more screens of this group.

What do the screens show for `CCOc1ccccc1N1CCN(C(=O)c2ccccc2)CC1`?
CYP2C19 act: inactive; CYP2C19 inhib: inactive; sEH act: inactive; CYP2C9 act: inactive; CYP2C9 inhib: inactive; sEH inh: inactive

Results for CC(C)(C)C1CCC(=O)C(C2(O)C(=O)Nc3ccccc32)C1 (stereo not drawn) ?
CYP2C19 act: inactive; CYP2C19 inhib: inactive; sEH act: inactive; CYP2C9 act: inactive; CYP2C9 inhib: inactive; sEH inh: inactive

Results for CCn1c(Cc2ccccc2)nnc1SCC(=O)Nc1ccc(N2CCOCC2)c(Cl)c1 ?
CYP2C19 act: inactive; CYP2C19 inhib: 79.7; sEH act: inactive; CYP2C9 act: inactive; CYP2C9 inhib: 57.7; sEH inh: inactive

Results for C=CCn1c(CCNC(=O)c2cccs2)nnc1SCC(=O)c1ccc(Br)cc1 ?
CYP2C19 act: inactive; CYP2C19 inhib: 51; sEH act: inactive; CYP2C9 act: inactive; CYP2C9 inhib: 72; sEH inh: inactive

Results for CC(=O)Nc1ccc(S(=O)(=O)Nc2cccc(N(C)S(C)(=O)=O)c2)cc1 ?
CYP2C19 act: inactive; CYP2C19 inhib: inactive; sEH act: inactive; CYP2C9 act: inactive; CYP2C9 inhib: inactive; sEH inh: inactive

What do the screens show for `O=C1CC(=C(c2ccccc2)c2ccccc2)C(=O)N1CCCCN1CCN(c2ccccc2)CC1`?
CYP2C19 act: inactive; CYP2C19 inhib: inactive; sEH act: inactive; CYP2C9 act: inactive; CYP2C9 inhib: 73; sEH inh: inactive

What do the screens show for `CC(C)Cc1nc(N2CCN(C(=O)C(C)C)CC2)c(C#N)c2c1CCC2`?
CYP2C19 act: inactive; CYP2C19 inhib: 84; sEH act: inactive; CYP2C9 act: inactive; CYP2C9 inhib: 81; sEH inh: inactive

Results for Cc1c(C(=O)OCC(=O)N2CC(C)OC(C)C2)oc2ccc(Br)cc12 (stereo not drawn) ?
CYP2C19 act: inactive; CYP2C19 inhib: inactive; sEH act: inactive; CYP2C9 act: inactive; CYP2C9 inhib: inactive; sEH inh: inactive

How did O=C(CNC(=O)c1ccco1)OCC(=O)c1ccc2ccccc2c1 do in these assays?
CYP2C19 act: inactive; CYP2C19 inhib: inactive; sEH act: inactive; CYP2C9 act: inactive; CYP2C9 inhib: inactive; sEH inh: inactive

Results for O=C(O)[C@H]1CCCC[C@H]1C(=O)NCCc1ccccc1 ?
CYP2C19 act: inactive; CYP2C19 inhib: inactive; sEH act: inactive; CYP2C9 act: inactive; CYP2C9 inhib: inactive; sEH inh: inactive

What do the screens show for `COc1ccc2c(c1OC)C(=O)OC2CC(=O)c1ccc(O)c(O)c1` (stereo not drawn)?
CYP2C19 act: inactive; CYP2C19 inhib: 51; sEH act: inactive; CYP2C9 act: inactive; CYP2C9 inhib: inactive; sEH inh: inactive

How did CCn1c(CNc2ccc(F)cc2)nnc1SCC(=O)N1CCCc2ccccc21 do in these assays?
CYP2C19 act: inactive; CYP2C19 inhib: 63; sEH act: inactive; CYP2C9 act: inactive; CYP2C9 inhib: inactive; sEH inh: inactive

How did COC(=O)c1ccc(Cn2cnc3c(sc4nc(N5CCOCC5)c5c(c43)CCCC5)c2=O)o1 do in these assays?
CYP2C19 act: inactive; CYP2C19 inhib: inactive; CYP2C9 act: inactive; CYP2C9 inhib: 52

Results for COc1ccc(CNC(=O)c2cc3c(=O)n4ccccc4nc3n(Cc3cccnc3)c2=N)cc1 ?
CYP2C19 act: inactive; CYP2C19 inhib: inactive; sEH act: inactive; CYP2C9 act: inactive; CYP2C9 inhib: inactive; sEH inh: inactive

What do the screens show for `Cc1ccc2c(c1)N(CC(=O)N1CCCc3ccccc31)C(=O)CO2`?
CYP2C19 act: inactive; CYP2C19 inhib: inactive; sEH act: inactive; CYP2C9 act: inactive; CYP2C9 inhib: inactive; sEH inh: inactive

What do the screens show for `CCc1nnc(NC(=O)c2ccc(S(=O)(=O)NCC(C)C)cc2)s1`?
CYP2C19 act: inactive; CYP2C19 inhib: inactive; sEH act: inactive; CYP2C9 act: inactive; CYP2C9 inhib: inactive; sEH inh: inactive

What do the screens show for `CCOc1ccc(S(=O)(=O)Nc2cccc(N(C)S(C)(=O)=O)c2)cc1`?
CYP2C19 act: inactive; CYP2C19 inhib: 93; sEH act: inactive; CYP2C9 act: inactive; CYP2C9 inhib: inactive; sEH inh: inactive

Results for CCOC(=O)C1CCN(C(=O)CCc2ccccc2)CC1 ?
CYP2C19 act: inactive; CYP2C19 inhib: 70.7; sEH act: inactive; CYP2C9 act: inactive; CYP2C9 inhib: inactive; sEH inh: inactive

Results for Cc1ccc(-n2c(C)cc(C(=O)CSc3nncs3)c2C)cc1 ?
CYP2C19 act: inactive; CYP2C19 inhib: 99.5; CYP2C9 act: inactive; CYP2C9 inhib: 89.5

How did O=C(Nc1c(F)cccc1F)c1cnc(N2CCN(c3ccccn3)CC2)c2ccccc12 do in these assays?
CYP2C19 act: inactive; CYP2C19 inhib: inactive; sEH act: inactive; CYP2C9 act: inactive; CYP2C9 inhib: 65; sEH inh: inactive

What do the screens show for `Cc1ccc(NCc2nnc(SCC(=O)Nc3ccccc3)n2CC2CCCO2)c(C)c1` (stereo not drawn)?
CYP2C19 act: inactive; CYP2C19 inhib: 52; sEH act: inactive; CYP2C9 act: inactive; CYP2C9 inhib: inactive; sEH inh: inactive

Results for c1ccc2c(c1)c1ccccc1n2CN1CCOCC1 ?
sEH act: inactive; sEH inh: inactive

What do the screens show for `COc1ccc(-c2nc(CSCC(=O)N3CCN(C(=O)c4ccco4)CC3)c(C)o2)cc1OC`?
CYP2C19 act: inactive; CYP2C19 inhib: inactive; sEH act: inactive; CYP2C9 act: inactive; CYP2C9 inhib: inactive; sEH inh: inactive

How did c1ccc(-c2nnc(CSc3nnc(-c4ccncc4)n3Cc3ccco3)o2)cc1 do in these assays?
CYP2C19 act: inactive; CYP2C19 inhib: 67.1; sEH act: inactive; CYP2C9 act: inactive; CYP2C9 inhib: 70.6; sEH inh: inactive

How did COCCNC(=O)CN(CCc1ccccc1)S(=O)(=O)c1ccc(OC)cc1 do in these assays?
CYP2C19 act: inactive; CYP2C19 inhib: 60; sEH act: inactive; CYP2C9 act: inactive; CYP2C9 inhib: inactive; sEH inh: inactive

What do the screens show for `COc1ccccc1-c1cc(C(=O)Nc2c(C)n(C)n(-c3ccccc3)c2=O)no1`?
CYP2C19 act: inactive; CYP2C19 inhib: inactive; sEH act: inactive; CYP2C9 act: 2.6; CYP2C9 inhib: inactive; sEH inh: inactive

Results for CC(NC(=O)C1CCCN(S(=O)(=O)c2cccc3nonc23)C1)c1ccccc1 (stereo not drawn) ?
CYP2C19 act: inactive; CYP2C19 inhib: inactive; sEH act: inactive; CYP2C9 act: inactive; CYP2C9 inhib: 53; sEH inh: inactive

What do the screens show for `COc1ccc(CNC(=O)CN(C(=O)c2cc3sccc3n2C)C2CCCC2)cc1`?
CYP2C19 act: inactive; CYP2C19 inhib: inactive; CYP2C9 act: inactive; CYP2C9 inhib: inactive

How did CCc1nnc(NC(=O)CCC(=O)N2CCN(c3ccccn3)CC2)s1 do in these assays?
CYP2C19 act: inactive; CYP2C19 inhib: inactive; sEH act: inactive; CYP2C9 act: inactive; CYP2C9 inhib: inactive; sEH inh: inactive

Results for CCOC(=O)C1CSC(CC(=O)Nc2ccc(Cl)c(Cl)c2)C(=O)N1 (stereo not drawn) ?
CYP2C19 act: inactive; CYP2C19 inhib: inactive; sEH act: inactive; CYP2C9 act: inactive; CYP2C9 inhib: inactive; sEH inh: inactive

Results for CCCC(=O)N(CCN(C(=O)CCC)c1ccccc1)c1ccccc1 ?
sEH act: inactive; sEH inh: inactive
